From PubChem BioAssay (NCI) come the findings set out here.

About 83,000 compounds went through this panel and 20% of them were active in at least one assay; those are over-represented in the sample as a whole.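 Testing used 96-well plates and a 48-hour single-concentration exposure. Example: -40 means 40% of the starting cells died.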 Values without a mark were called inactive. Calls of active or inactive are those of the source. How the source made its calls: active means growth percent below 10; inactive means the rest.

Some test systems named below: DU-145 prostate; K-562 leukemia; MALME-3M melanoma; MDA-MB-231 breast; RXF 393 renal; SF-268 CNS; SF-295 CNS; SF-539 CNS; UACC-257 melanoma; M14 melanoma; HCT-15 colon; SNB-75 CNS; SNB-19 CNS; U251 CNS; PC-3 prostate; SK-MEL-5 melanoma; UACC-62 melanoma; LOX IMVI melanoma; SK-MEL-28 melanoma; HT29 colon.
Holding throughout (assay): NCI-60 one-dose screen, 48 h (100 = growth as untreated, 0 = no growth, -100 = all killed)
Holding throughout (settings): 10 µM

As for `COc1ccc(-c2oncc2-c2cc(OC)c3c(c2)OCO3)cc1`, the growth was 34.2% with DU-145 prostate; 13.8% in the test with K-562 leukemia; 52.4% in the test on MALME-3M melanoma; 54.1% in the test on MDA-MB-231 breast; 17.4% in the test with RXF 393 renal; 50.2% in the test on SF-268 CNS. Further, the growth with SF-295 CNS is 12.3%; in the test on SF-539 CNS, -16% (active); in the test on UACC-257 melanoma, 45.1%; in the test with M14 melanoma, 13.1%; in the test with HCT-15 colon it was 15.9%; in the test on SNB-75 CNS, -9.45% (active). Moreover, the growth is 46.2% with SNB-19 CNS; 28% in the test with U251 CNS; 40.4% in the test on PC-3 prostate; 17.9% in the test with SK-MEL-5 melanoma; 50.7% in the test on UACC-62 melanoma; 34.2% with LOX IMVI melanoma. The growth in the test on SK-MEL-28 melanoma was 37%.

Turning to `CCc1ccc(-c2nnc(COc3ccc(-c4nc5cc(Cl)c(Cl)cc5[nH]4)cc3OC)o2)cc1`, the growth in the test with DU-145 prostate is 66.6%; in the test on K-562 leukemia it was 15.5%; in the test on MALME-3M melanoma, 57.9%; in the test on MDA-MB-231 breast, 58%; in the test with RXF 393 renal, 46%; in the test on SF-268 CNS it was 99.1%. Besides, the growth in the test with SF-295 CNS is 88.2%; in the test on SF-539 CNS, 26.1%; in the test with UACC-257 melanoma, 91.4%; in the test with M14 melanoma, 52.6%; with HT29 colon, 62.1%; in the test with SNB-75 CNS, 48.4%. Also, the growth in the test on SNB-19 CNS is 68.3%; in the test with U251 CNS, 29.1%; in the test with PC-3 prostate it was 52.6%; with SK-MEL-5 melanoma, 84.9%; in the test on UACC-62 melanoma, 78.8%; in the test on LOX IMVI melanoma, 43.3%. In the test on SK-MEL-28 melanoma, the growth was 67.1%.

In the case of `CN(C)c1ccc2cc(-c3cc4c(oc3=O)-c3ccccc3OC4O)c(=O)oc2c1` (centres undefined), the growth in the test on DU-145 prostate is 11%; in the test with K-562 leukemia, -55.8% (active); with MALME-3M melanoma it was -59.3% (active); in the test with MDA-MB-231 breast, -39.8% (active); in the test on SF-268 CNS, 56.9%; in the test on SF-295 CNS it was -56.4% (active). Further, the growth in the test on SF-539 CNS was 19%; with UACC-257 melanoma, 42.9%; in the test on M14 melanoma, -47.8% (active); in the test on HCT-15 colon it was 7.71% (active); with HT29 colon it was 18.9%; in the test on SNB-75 CNS, 24%. Besides, the growth in the test on SNB-19 CNS is 36.7%; in the test on U251 CNS it was 30%; with PC-3 prostate, -5.5% (active); with SK-MEL-5 melanoma it was -34% (active); in the test on UACC-62 melanoma it was 33.4%; with LOX IMVI melanoma, -32.4% (active). Moreover, in the test on SK-MEL-28 melanoma, the growth was 64.5%.

Regarding `COc1ccc2oc(=O)cc(C3c4ccc([nH]4)C(c4cc(=O)oc5ccc(OC)cc45)c4ccc([nH]4)C(c4cc(=O)oc5ccc(OC)cc45)c4ccc([nH]4)C(c4cc(=O)oc5ccc(OC)cc45)c4ccc3[nH]4)c2c1` (centres undefined), the growth in the test with DU-145 prostate is -19.3% (active); with K-562 leukemia, -20.5% (active); in the test with MALME-3M melanoma it was 2.83% (active); in the test with MDA-MB-231 breast, -16.5% (active); in the test with RXF 393 renal, -77.3% (active); in the test with SF-268 CNS, 20.4%. In addition, the growth in the test with SF-295 CNS was 9.08% (active); with SF-539 CNS, -26.9% (active); in the test on UACC-257 melanoma, 33.7%; in the test on M14 melanoma, 3.08% (active); in the test on HT29 colon it was -41.5% (active); with SNB-75 CNS, 19.3%. Besides, the growth was 26% with SNB-19 CNS; 1.28% (active) in the test on U251 CNS; -4.6% (active) with SK-MEL-5 melanoma; -8.02% (active) in the test with UACC-62 melanoma; -60.4% (active) in the test on LOX IMVI melanoma; 1.37% (active) in the test with SK-MEL-28 melanoma.

For `Cc1nc2scc(-c3ccc(Cl)cc3)n2c(=O)c1CCN1CCOCC1`, the growth was 115% in the test with DU-145 prostate; 80.6% in the test on K-562 leukemia; 100% with MALME-3M melanoma; 78.3% in the test on MDA-MB-231 breast; 118% with RXF 393 renal; 102% in the test with SF-268 CNS. For the same compound, the growth in the test with SF-295 CNS is 70.7%; with SF-539 CNS it was 100%; in the test with UACC-257 melanoma, 108%; in the test on M14 melanoma, 97.8%; in the test on HT29 colon, 105%; in the test on SNB-75 CNS, 84.6%. The growth in the test on SNB-19 CNS is 94.6%; in the test on U251 CNS, 96.7%; in the test with PC-3 prostate, 87.5%; in the test with SK-MEL-5 melanoma, 94.5%; in the test on UACC-62 melanoma it was 85.6%; with LOX IMVI melanoma it was 97.5%. Moreover, the growth in the test on SK-MEL-28 melanoma is 102%.

Take `COc1ccc(/C=C2\SC(=S)N(CCCN3CCOCC3)C2=O)c(OC)c1`: the growth is 100% in the test with DU-145 prostate; 83.8% in the test on K-562 leukemia; 118% in the test on MALME-3M melanoma; 96.9% with MDA-MB-231 breast; 108% with RXF 393 renal; 104% with SF-268 CNS. Further, the growth in the test on SF-295 CNS is 107%; in the test on SF-539 CNS, 104%; with UACC-257 melanoma it was 102%; in the test on M14 melanoma it was 95.6%; in the test with HT29 colon, 96.2%; with SNB-75 CNS it was 99.4%. Further, the growth with SNB-19 CNS was 99.8%; with U251 CNS it was 97.3%; with PC-3 prostate, 93.2%; in the test with SK-MEL-5 melanoma it was 90%; in the test with UACC-62 melanoma it was 90.8%; in the test with LOX IMVI melanoma, 97.8%. The growth with SK-MEL-28 melanoma was 106%.

As for `COc1cc(-c2cc(-c3cc(OC)c(OC)c(OC)c3)nc3nc(N)[nH]c(=O)c23)ccc1Oc1ccnc2cc(Cl)ccc12`, the growth was 33.9% in the test with DU-145 prostate; 10.6% in the test on K-562 leukemia; 59% in the test with MALME-3M melanoma; 36.7% in the test with MDA-MB-231 breast; -13% (active) with RXF 393 renal; 47.2% in the test with SF-268 CNS. Further, the growth in the test on SF-295 CNS was 93.5%; in the test on SF-539 CNS, -59.7% (active); in the test on UACC-257 melanoma it was 66.6%; in the test on M14 melanoma, 12.6%; with HT29 colon, 104%; in the test on SNB-75 CNS, -8.67% (active). Moreover, the growth is 59.4% in the test on SNB-19 CNS; 23% in the test with U251 CNS; 25.9% in the test with PC-3 prostate; 27% in the test with SK-MEL-5 melanoma; 49.8% in the test with UACC-62 melanoma; 27.8% with LOX IMVI melanoma. In addition, the growth in the test with SK-MEL-28 melanoma was 56.9%.

On to `N#CN1CC[C@H](C(=O)Nc2ncc(-c3ccncc3)s2)C1`, for which the growth in the test with DU-145 prostate was 8.45% (active); in the test with K-562 leukemia it was 3.89% (active); in the test on MALME-3M melanoma, -19.4% (active); with MDA-MB-231 breast, 2.16% (active); with RXF 393 renal it was -58.8% (active); in the test with SF-268 CNS it was 5.17% (active). In addition, the growth in the test on SF-295 CNS is 4.53% (active); with SF-539 CNS, -20.7% (active); with UACC-257 melanoma it was -19.4% (active); in the test on M14 melanoma, 1.13% (active); in the test on HT29 colon, -39.9% (active); in the test on SNB-75 CNS, -37.5% (active). Moreover, the growth in the test with U251 CNS was 1.7% (active); in the test on PC-3 prostate it was 5.04% (active); in the test with SK-MEL-5 melanoma, -17.1% (active); in the test with UACC-62 melanoma, -26.9% (active); in the test with LOX IMVI melanoma it was 2.09% (active); with SK-MEL-28 melanoma, 5.92% (active).

On to `Clc1cc(Cl)c(Cl)c(-c2nc(-c3cccnc3)cs2)c1`, for which the growth with DU-145 prostate is 37.2%; with K-562 leukemia, 12%; in the test with MALME-3M melanoma, 28.6%; with MDA-MB-231 breast, 74%; in the test on SF-268 CNS it was 85.8%; with SF-295 CNS it was 100%. The growth with SF-539 CNS is 81.4%; with UACC-257 melanoma, 64.2%; in the test on M14 melanoma, 51.8%; in the test with HCT-15 colon, 87.1%; in the test with HT29 colon, 46.3%; with SNB-75 CNS, 91.7%. For the same compound, the growth in the test on SNB-19 CNS is 103%; with U251 CNS it was 88.7%; with PC-3 prostate, 88.5%; with SK-MEL-5 melanoma, 93.9%; with UACC-62 melanoma it was 77.5%; with LOX IMVI melanoma it was 64.4%. The growth in the test on SK-MEL-28 melanoma is 72.2%.
